{"source": "PubChem BioAssay AID430", "about": "(Sanford-Burnham Center for Chemical Genomics, 2006)", "note": "Screen size: about 63,000 compounds; about 1,100 (1.7%) were called active. No stated cut-off is given here; in the data, active means cytotoxicity above about 50%; inactive means the rest. The list comes from a sample in which actives are over-represented; it also holds similar structures and randomly drawn compounds. Results with a measured potency or affinity are listed apart.", "data": [{"assay": "cytotoxicity in HPDE-C7 cells, cell-based, fluorescence, HTS (AID 430);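 further: cells exposed to compound for 48 hours before viability readout; 0% = vehicle and 100% = reference cytotoxic drug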", "settings": "HPDE-C7 pancreatic duct cells viability, at 10 µM, active compounds read high", "values": [{"smiles": "c1ccc(-n2c(-c3ccncc3)nnc2-c2ccco2)cc1", "cytotoxicity": "-33.8% (inactive)"}, {"smiles": "CCc1nc2sc3c(c2c(=O)n1N)CCC3", "cytotoxicity": "1.2% (inactive)"}, {"smiles": "CC(Oc1ccc(Cl)cc1Cl)C(=O)NCCCn1ccnc1", "note": "(stereo unspecified)", "cytotoxicity": "-1.6% (inactive)"}, {"smiles": "CCc1nnc(NC(=O)CSc2nc(C)c3c(c2C#N)CCCC3)s1", "cytotoxicity": "76.3% (active)"}, {"smiles": "COc1ccc(OC)c(S(=O)(=O)n2nnc3ccccc32)c1", "cytotoxicity": "-7% (inactive)"}, {"smiles": "O=C(CSc1ncc(-c2ccc(F)cc2)n1Cc1ccco1)Nc1ccc2c(c1)OCO2", "cytotoxicity": "72.6% (active)"}, {"smiles": "CCCCn1c(=O)[nH]c2ccccc21", "cytotoxicity": "9.9% (inactive)"}, {"smiles": "Cn1c(NCc2ccccc2)nc2c1c(=O)n(Cc1ccccc1)c(=O)n2C", "cytotoxicity": "5.6% (inactive)"}, {"smiles": "Cc1nn(CC(O)Cn2c3c(c4ccccc42)CCN(C)C3=O)c(C)c1Br", "note": "(stereo unspecified)", "cytotoxicity": "-4.2% (inactive)"}, {"smiles": "CC(Sc1ccc2ccccc2n1)C(=O)O", "note": "(stereo unspecified)", "cytotoxicity": "4.7% (inactive)"}, {"smiles": "CS(=O)(=O)c1ccc2nc(NC(=O)Cc3ccccc3)sc2c1", "cytotoxicity": "0.9% (inactive)"}, {"smiles": "COC(=O)c1ccc(C)c(NS(=O)(=O)c2ccc(OC)cc2)c1", "cytotoxicity": "68% (active)"}, {"smiles": "N#CCCCN1C(=O)C(O)(CC(=O)c2ccc3c(c2)OCCO3)c2ccccc21", "note": "(stereo unspecified)", "cytotoxicity": "-27.8% (inactive)"}, {"smiles": "O=C(Nc1nc2c(s1)CCc1ccccc1-2)c1ccco1", "cytotoxicity": "15.6% (inactive)"}, {"smiles": "Cc1c(NC(=O)c2cc(-c3ccccc3)on2)c(=O)n(-c2ccccc2)n1C", "cytotoxicity": "-4.6% (inactive)"}, {"smiles": "CCOC(=O)C1=C(N)n2c(s/c(=C\\c3ccco3)c2=O)=C(C(=O)OC(C)C)C1c1ccco1", "note": "(stereo unspecified)", "cytotoxicity": "-11.9% (inactive)"}, {"smiles": "CC(=O)Nc1ccc(S(=O)(=O)NCC2CCC(C(=O)N3CCCCCC3)CC2)cc1", "note": "(stereo unspecified)", "cytotoxicity": "-6.2% (inactive)"}, {"smiles": "O=C(Nc1ccc(F)cc1)C1CCCN(S(=O)(=O)c2cccc3cccnc23)C1", "note": "(stereo unspecified)", "cytotoxicity": "-10.4% (inactive)"}, {"smiles": "Clc1ccc(OCc2nc(-c3ccccn3)no2)c(Br)c1", "cytotoxicity": "4.3% (inactive)"}, {"smiles": "CN1CCN(C(=O)c2cccc(S(=O)(=O)N3CCCCC3)c2)CC1", "cytotoxicity": "-2.6% (inactive)"}, {"smiles": "Nc1nc2n(n1)C(c1cccc(Cl)c1)CC(c1ccc(F)cc1)N2", "note": "(stereo unspecified)", "cytotoxicity": "10.8% (inactive)"}, {"smiles": "O=c1cc(-c2ccccc2)c2ccccc2[nH]1", "cytotoxicity": "-20.9% (inactive)"}, {"smiles": "Cc1nnc(C)n1/N=C/c1cc(Br)ccc1O", "cytotoxicity": "-12.5% (inactive)"}, {"smiles": "O=C(CCn1c(=O)oc2ccccc21)N1CCN(c2ccccc2F)CC1", "cytotoxicity": "1.4% (inactive)"}, {"smiles": "CCOc1cccc2cc(-c3nnc(-c4ccccc4)o3)c(=O)oc12", "cytotoxicity": "-14.9% (inactive)"}, {"smiles": "CCOC(=O)N1CCN(C(=O)c2cc3sccc3n2C)CC1", "cytotoxicity": "-9.1% (inactive)"}, {"smiles": "COc1ccccc1Cn1c(=O)c2ccccc2n2c(SCC(=O)N3CCCCC3)nnc12", "cytotoxicity": "-4.5% (inactive)"}, {"smiles": "CCN(CC)c1ccc(NC(=O)CN2CCN(CC(=O)Nc3ccc(F)cc3)CC2)cc1", "cytotoxicity": "4.2% (inactive)"}, {"smiles": "CCC(c1nnnn1C(C)(C)C)N(CCOC)Cc1cc2cccc(C)c2n2nnnc12", "note": "(stereo unspecified)", "cytotoxicity": "5.7% (inactive)"}, {"smiles": "Cc1nc2sc3c(c2c(=O)o1)CCC3", "cytotoxicity": "4.8% (inactive)"}, {"smiles": "CCOC(=O)c1ccc(N=c2sc(C(=O)OC)cc(=O)n2Cc2ccco2)cc1", "cytotoxicity": "116% (active)"}, {"smiles": "Cc1ccc(NC(=O)c2cnn(-c3ccccc3)c2NC(=O)c2ccco2)cc1C", "cytotoxicity": "1.7% (inactive)"}, {"smiles": "CCCCOC(=O)c1[nH]c2c(c1C)C(=O)CC(c1cc(OC)c(OC)c(OC)c1)C2", "note": "(stereo unspecified)", "cytotoxicity": "-7.3% (inactive)"}, {"smiles": "CCCN(S(=O)(=O)c1ccc(OCC)cc1)S(=O)(=O)c1cccs1", "cytotoxicity": "-20.2% (inactive)"}, {"smiles": "CC1(C)Cc2c(c(=S)nc(-c3ccccc3)n2CCN2CCOCC2)CO1", "cytotoxicity": "-21.2% (inactive)"}, {"smiles": "Cc1nc2ccc(C(=O)c3ccccc3)cc2[nH]1", "cytotoxicity": "-13.6% (inactive)"}, {"smiles": "Cc1onc(-c2ccccc2Cl)c1C(=O)NCc1nc(-c2ccccc2)no1", "cytotoxicity": "-4.2% (inactive)"}, {"smiles": "CC(=O)N1CCN(C(=O)COc2ccc(Br)cc2)CC1", "cytotoxicity": "4.1% (inactive)"}, {"smiles": "COc1ccc(-c2noc(-c3cc(Cl)ccc3Cl)n2)cc1OC", "cytotoxicity": "-2.3% (inactive)"}, {"smiles": "COc1ccc(NC(=O)c2ccc(CN3CCN(c4ccccc4)CC3)cc2)cc1OC", "cytotoxicity": "-17.4% (inactive)"}, {"smiles": "O=C1c2ccccc2C(O)N1Cc1ccco1", "note": "(stereo unspecified)", "cytotoxicity": "-6.1% (inactive)"}, {"smiles": "Cc1cc(Cl)ccc1OCc1nc(-c2ccc(O)cc2)n[nH]1", "cytotoxicity": "77.3% (active)"}, {"smiles": "COc1ccccc1CNC(=O)c1cc2c(=O)n(C)c3ccccc3c2n1C", "cytotoxicity": "15.2% (inactive)"}, {"smiles": "CC(=O)Nc1ccc(NC(=O)c2cccc(C(=O)OC(C)C)n2)cc1", "cytotoxicity": "-2.2% (inactive)"}, {"smiles": "COc1cc(S(=O)(=O)N2CCN(c3ccccc3)CC2)ccc1Cl", "cytotoxicity": "-12.6% (inactive)"}, {"smiles": "COc1ccc(OC)c2sc(NC(=O)CCS(=O)(=O)c3ccccc3)nc12", "cytotoxicity": "-0.4% (inactive)"}, {"smiles": "CCc1ccccc1N(CC(=O)N1CCN(c2ccccc2)CC1)S(C)(=O)=O", "cytotoxicity": "-3% (inactive)"}, {"smiles": "COc1ccc(OC)c(NC(=O)CN(c2ccc(C)cc2)S(=O)(=O)c2c(C)noc2C)c1", "cytotoxicity": "4.3% (inactive)"}, {"smiles": "COc1ccc(C(=O)CSc2nnc(-c3ccc(C)cc3)o2)cc1", "cytotoxicity": "-8.2% (inactive)"}, {"smiles": "O=C(CCN1CCN(CCC(=O)c2ccccc2)CC1)c1ccccc1", "cytotoxicity": "-22.9% (inactive)"}, {"smiles": "CCN(CCO)C(=O)C12CCC(C)(C(=O)C1)C2(C)C", "note": "(stereo unspecified)", "cytotoxicity": "5.2% (inactive)"}, {"smiles": "CCC(NC(=O)Nc1nccs1)(C(F)(F)F)C(F)(F)F", "cytotoxicity": "-7% (inactive)"}, {"smiles": "COC(=O)c1sc(N)c(C(=O)OC)c1COC(=O)c1c(C)noc1C", "cytotoxicity": "64.9% (active)"}, {"smiles": "Cc1cc(C)c2nc(N)sc2c1", "cytotoxicity": "3.8% (inactive)"}, {"smiles": "Cn1c(=O)oc2cc(S(=O)(=O)N3CCCC(C(=O)NCc4cccs4)C3)ccc21", "note": "(stereo unspecified)", "cytotoxicity": "-3.9% (inactive)"}, {"smiles": "COc1cc(C(=O)NCCc2ccc(S(N)(=O)=O)cc2)cc(OC)c1OC", "cytotoxicity": "3.4% (inactive)"}, {"smiles": "CC1CC(C)CN(c2oc(-c3ccccc3Cl)nc2C#N)C1", "note": "(stereo unspecified)", "cytotoxicity": "2.5% (inactive)"}, {"smiles": "O=C1c2ccncc2C(=O)N1C1CCCCC1", "cytotoxicity": "-7.2% (inactive)"}, {"smiles": "CN1CCN(c2ccccc2NC(=O)Cc2cn(C)c3ccccc23)CC1", "cytotoxicity": "-5.4% (inactive)"}, {"smiles": "O=C(Nc1nnc(-c2ccccc2)o1)Nc1ccccc1Cl", "cytotoxicity": "22.1% (inactive)"}, {"smiles": "CCOC(=O)CSc1nnc2n(Cc3ccccc3)c(=O)c3c4c(sc3n12)CCC4", "cytotoxicity": "22.6% (inactive)"}, {"smiles": "CC1CCCN(C(=O)CSc2nnc(-c3cccnc3)n2C2CCCCC2)C1", "note": "(stereo unspecified)", "cytotoxicity": "-23.2% (inactive)"}, {"smiles": "Cc1ccc(N2CCN(c3ccc(C)cc3)C2c2ccncc2)cc1", "cytotoxicity": "-18.2% (inactive)"}, {"smiles": "COc1ccccc1-c1cc(C(F)(F)F)nc(N2CCCC2)n1", "cytotoxicity": "-25.6% (inactive)"}, {"smiles": "COc1ccc(CNC(=O)c2cc(-c3cccs3)on2)cc1", "cytotoxicity": "2.4% (inactive)"}, {"smiles": "NC(=O)c1nn(-c2ccccc2)nc1NC(=O)CN1CCCCC1", "cytotoxicity": "-13.3% (inactive)"}, {"smiles": "COc1cc(-c2nnc(COc3ccc4cc(Br)ccc4c3)o2)cc(OC)c1OC", "cytotoxicity": "78.6% (active)"}, {"smiles": "CC[C@@H](C)[C@H](NC(=O)OC(C)(C)C)c1nnc(S(=O)(=O)Cc2cc(C)ccc2C)o1", "cytotoxicity": "58.1% (active)"}, {"smiles": "CSc1ccc(S(=O)(=O)Nc2ccc3c(c2)OCCO3)cc1", "cytotoxicity": "8.6% (inactive)"}, {"smiles": "CCOc1cc(C(=O)N2CCc3cc(OC)c(OC)cc3C2)ccc1OC(F)F", "cytotoxicity": "82.5% (active)"}, {"smiles": "Cc1ccc(CNC(=O)CN2CCN(Cc3ccc(C)cc3)C2=O)cc1", "cytotoxicity": "-20.9% (inactive)"}, {"smiles": "CC1CCCCN1CCn1cnc2c([nH]c3ccccc32)c1=O", "note": "(stereo unspecified)", "cytotoxicity": "-2.1% (inactive)"}, {"smiles": "Nc1ccccc1OCCOCCOCCOc1ccccc1N", "cytotoxicity": "5.3% (inactive)"}, {"smiles": "CCOC(=O)C1=C(N)n2c(s/c(=C\\c3cccnc3)c2=O)=C(C(=O)OCC)C1c1cccnc1", "note": "(stereo unspecified)", "cytotoxicity": "-31.3% (inactive)"}, {"smiles": "Cc1ccc(-c2cc(-c3ccc(C)o3)nc(N)c2C#N)cc1", "cytotoxicity": "20.9% (inactive)"}, {"smiles": "N#CC1=C(N)C(C#N)(C#N)[C@H](c2ccncc2)[C@H]2CC3(CC=C12)OCCO3", "cytotoxicity": "-12.1% (inactive)"}, {"smiles": "Cc1cccc(N2CCN(c3nnnn3-c3ccccc3)CC2C)c1", "note": "(stereo unspecified)", "cytotoxicity": "0.6% (inactive)"}, {"smiles": "Cc1c(/C=N/n2cnnc2)c2ccccc2n1CCOc1ccccc1", "cytotoxicity": "67.6% (active)"}, {"smiles": "O=C(NCc1cccnc1)C1CC(=O)N(c2ccc(Cl)cc2)C1", "note": "(stereo unspecified)", "cytotoxicity": "-7% (inactive)"}, {"smiles": "O=C(Oc1c(Cl)cc(Cl)c2cccnc12)N1CCCCC1", "cytotoxicity": "-1.1% (inactive)"}, {"smiles": "COC(=O)Cn1c2ccc(F)cc2c2nc(C)sc21", "cytotoxicity": "-12.3% (inactive)"}, {"smiles": "CCCc1cc(C(=O)Cc2ccc(C(=O)OCC)o2)c(O)cc1O", "cytotoxicity": "24% (inactive)"}, {"smiles": "Cc1ccc(Cn2nc(C)c(NC(=O)c3cc(-c4ccc5c(c4)OCO5)on3)c2C)cc1", "cytotoxicity": "16.2% (inactive)"}, {"smiles": "Cc1ccc(-c2noc(CCC(=O)NCCCN3CCN(c4ccc(F)cc4)CC3)n2)cc1", "cytotoxicity": "-1.5% (inactive)"}, {"smiles": "COC(=O)Nc1ccc(S(=O)(=O)N2CCCc3ccccc32)cc1", "cytotoxicity": "56.8% (active)"}, {"smiles": "CC(=O)c1c(C)nc(-c2ccc3c(c2)OCO3)n1O", "cytotoxicity": "-6.2% (inactive)"}, {"smiles": "CCN(CCCNC(=O)C1CCN(S(=O)(=O)CC)CC1)c1ccccc1", "cytotoxicity": "-4% (inactive)"}, {"smiles": "O=C(O)COc1ccc2nsnc2c1Cl", "cytotoxicity": "-25.1% (inactive)"}, {"smiles": "Cc1ccc(-n2c(Cn3cnc4ccccc43)nnc2SCC(=O)O)cc1", "cytotoxicity": "-16.2% (inactive)"}, {"smiles": "O=C(c1cnn2ccccc12)N(Cc1ccco1)C1CCCC1", "cytotoxicity": "-3.3% (inactive)"}, {"smiles": "O=C(COc1ccc(-c2nnco2)cc1)N1CCN(S(=O)(=O)c2ccccc2)CC1", "cytotoxicity": "-13% (inactive)"}, {"smiles": "CCN(C(=O)c1coc(=O)c(Br)c1)c1ccc2c(c1)OCO2", "cytotoxicity": "74.4% (active)"}, {"smiles": "CCOC(=O)CSc1nc2ccccc2c(=O)n1CCCCCC(=O)NCc1ccco1", "cytotoxicity": "-23.3% (inactive)"}, {"smiles": "O=c1cc(CO)oc(C(Nc2ccccn2)c2ccccc2F)c1O", "note": "(stereo unspecified)", "cytotoxicity": "-3.3% (inactive)"}, {"smiles": "COc1ccc(-c2cc(C(=O)Nc3cc(C)n(Cc4ccc(Cl)cc4)n3)no2)cc1OC", "cytotoxicity": "6.9% (inactive)"}, {"smiles": "COc1ccccc1-c1cc(C(=O)NCc2ccccc2)no1", "cytotoxicity": "17.1% (inactive)"}]}]}
